Assay results: ChEMBL document CHEMBL3988442, “University of Dundee, Small-Polar-MMV Screening Library” (2021)
For some assays here: Measured potencies and affinities stand elsewhere.

What was measured:
Parameters in all cases: scale not given: direction of the effect not stated beside the values
[1] = molecular target: Protein translocase subunit SecA (Escherichia coli (strain K12)) (UniProt P10408); assay: Assay to Identify E. coli SecA ATPase Inhibitors; format: functional; conditions: 30 µM
[2] = molecular target: T1, Ubiquitin-activating enzyme e1, putative (Leishmania donovani (strain BPK282A1)) (UniProt E9BSI1); assay: Leishmania donovani Ubiquitin Activating Enzyme (LdE1); format: functional; conditions: 30 µM
T1 sequence (whole entry): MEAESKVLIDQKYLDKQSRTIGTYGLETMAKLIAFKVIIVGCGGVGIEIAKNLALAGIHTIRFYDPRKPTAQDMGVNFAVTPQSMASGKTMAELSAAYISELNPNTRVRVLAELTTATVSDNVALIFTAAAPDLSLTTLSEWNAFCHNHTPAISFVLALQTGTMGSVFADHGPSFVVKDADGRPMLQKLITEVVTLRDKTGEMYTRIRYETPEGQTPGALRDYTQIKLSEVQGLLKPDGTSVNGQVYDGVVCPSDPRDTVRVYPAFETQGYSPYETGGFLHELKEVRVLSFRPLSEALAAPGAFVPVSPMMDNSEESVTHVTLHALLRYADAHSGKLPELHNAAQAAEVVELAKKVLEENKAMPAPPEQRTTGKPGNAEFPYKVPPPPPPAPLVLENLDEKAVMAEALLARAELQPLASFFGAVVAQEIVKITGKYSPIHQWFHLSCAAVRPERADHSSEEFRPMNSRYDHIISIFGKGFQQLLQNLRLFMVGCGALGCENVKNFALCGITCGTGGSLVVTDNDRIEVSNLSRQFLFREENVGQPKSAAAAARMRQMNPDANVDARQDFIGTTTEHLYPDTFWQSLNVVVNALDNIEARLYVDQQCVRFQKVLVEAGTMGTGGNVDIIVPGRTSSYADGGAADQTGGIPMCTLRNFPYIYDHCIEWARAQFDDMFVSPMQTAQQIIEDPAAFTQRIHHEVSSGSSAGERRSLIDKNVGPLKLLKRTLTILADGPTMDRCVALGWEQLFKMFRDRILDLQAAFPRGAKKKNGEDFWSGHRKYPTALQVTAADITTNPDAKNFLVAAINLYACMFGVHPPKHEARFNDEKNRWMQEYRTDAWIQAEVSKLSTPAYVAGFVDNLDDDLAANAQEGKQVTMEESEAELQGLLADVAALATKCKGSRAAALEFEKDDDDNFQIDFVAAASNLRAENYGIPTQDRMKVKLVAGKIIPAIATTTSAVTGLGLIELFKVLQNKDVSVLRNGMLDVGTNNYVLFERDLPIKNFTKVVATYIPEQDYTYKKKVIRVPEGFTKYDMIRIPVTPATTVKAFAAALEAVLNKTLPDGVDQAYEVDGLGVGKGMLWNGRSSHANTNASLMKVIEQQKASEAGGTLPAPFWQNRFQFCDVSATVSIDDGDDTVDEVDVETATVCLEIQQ

[3] = molecular target: AMP-activated protein kinase, AMPK (Homo sapiens) (UniProt P54646+O43741+P54619+Q9UGJ0+Q9Y478+Q13131+Q9UGI9); assay: AMP-dependent Kinase enzyme assay. An in vitro enzyme assay that detects ADP turnover that is directly proportional to AMPK activity. This uses naive AMPK that is activated during the assay with MK-8722; format: functional; conditions: 30 µM
[4] = molecular target: Sialic acid-binding Ig-like lectin 9 (Homo sapiens) (UniProt Q9Y336); assay: Hs-Siglec9 ALPHAscreen SOP 20170721; conditions: 10 µM
Trypanosoma cruzi = assay: Trypanosoma cruzi phosphomannomutase and mannose-1-phosphate guanylyltransferase assay; format: functional; conditions: 10 µM
[5] = molecular target: T2, Arginase-2, mitochondrial (Homo sapiens) (UniProt P78540); assay: in vitro enzyme assay to detect the production of urea directly proportional to the activity of Arginase II; format: functional; conditions: 33.3 µM; also: in the data most compounds retested in dose-response had high values
T2 sequence (whole entry): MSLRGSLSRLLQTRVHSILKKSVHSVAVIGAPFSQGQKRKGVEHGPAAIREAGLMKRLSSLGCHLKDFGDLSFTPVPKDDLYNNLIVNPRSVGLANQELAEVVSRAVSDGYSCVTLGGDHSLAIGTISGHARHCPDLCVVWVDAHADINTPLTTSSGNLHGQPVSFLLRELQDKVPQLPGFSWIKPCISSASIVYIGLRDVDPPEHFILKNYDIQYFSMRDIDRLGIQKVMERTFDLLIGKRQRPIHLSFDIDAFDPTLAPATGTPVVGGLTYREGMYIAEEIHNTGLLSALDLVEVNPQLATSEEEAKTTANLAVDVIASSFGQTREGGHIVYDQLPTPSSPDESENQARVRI

[6] = molecular target: T3, Proteasome subunit beta (Trypanosoma cruzi) (UniProt O96673); assay: Trypanosoma cruzi proteasome chymotrypsin-like activity (TcProtChymo) assay.; also: in the data most compounds retested in dose-response had high values; format: functional; conditions: 9.37 µM
T3 sequence (whole entry): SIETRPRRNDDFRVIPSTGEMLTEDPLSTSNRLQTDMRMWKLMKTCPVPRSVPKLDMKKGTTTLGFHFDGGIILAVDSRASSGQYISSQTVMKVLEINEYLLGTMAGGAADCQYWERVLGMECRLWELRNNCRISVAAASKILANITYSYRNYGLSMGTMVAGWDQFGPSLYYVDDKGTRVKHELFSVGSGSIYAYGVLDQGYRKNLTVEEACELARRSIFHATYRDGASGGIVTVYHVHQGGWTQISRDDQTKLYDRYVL

Homo sapiens = organism: Homo sapiens; assay: To identify inhibition of the IFN signalling (Jak-Stat) pathway via expression of an eGFP reporter gene under the control of an IFN-stimulated response element (ISRE) containing MxA promoter.; format: functional; conditions: 30 µM
[7] = molecular target: T4, Tyrosyl-tRNA synthetase, putative (Trypanosoma cruzi (strain CL Brener)) (UniProt Q4DSP6); assay: Trypanosoma cruzi tyrosyl tRNA synthetase (TcYRS) _High Tyrosine SOP; format: functional; conditions: 30 µM; also: in the data most compounds retested in dose-response had high values
T4 sequence (whole entry): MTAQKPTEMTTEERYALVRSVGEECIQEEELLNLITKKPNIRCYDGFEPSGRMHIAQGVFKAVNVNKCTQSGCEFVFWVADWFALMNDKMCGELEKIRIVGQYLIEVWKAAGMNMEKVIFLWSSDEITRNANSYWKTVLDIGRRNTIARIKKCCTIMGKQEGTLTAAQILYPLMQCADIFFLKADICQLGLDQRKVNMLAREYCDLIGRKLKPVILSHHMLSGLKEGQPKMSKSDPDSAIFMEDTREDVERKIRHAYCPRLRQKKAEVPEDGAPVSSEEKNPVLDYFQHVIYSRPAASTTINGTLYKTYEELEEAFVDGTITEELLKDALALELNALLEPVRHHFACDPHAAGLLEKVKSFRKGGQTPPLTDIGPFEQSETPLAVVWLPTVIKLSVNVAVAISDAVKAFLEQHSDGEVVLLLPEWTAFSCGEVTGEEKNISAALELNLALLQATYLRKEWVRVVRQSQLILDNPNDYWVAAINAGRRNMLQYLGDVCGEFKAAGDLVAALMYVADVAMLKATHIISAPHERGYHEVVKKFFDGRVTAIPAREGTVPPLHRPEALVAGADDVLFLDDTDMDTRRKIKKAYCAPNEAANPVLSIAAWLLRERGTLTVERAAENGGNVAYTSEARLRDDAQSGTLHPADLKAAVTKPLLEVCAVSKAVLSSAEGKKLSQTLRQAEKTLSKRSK

[8] = molecular target: T4, Tyrosyl-tRNA synthetase, putative (Trypanosoma cruzi (strain CL Brener)); assay: Trypanosoma cruzi tyrosyl tRNA synthetase (TcYRS) SOP; format: functional; conditions: 30 µM
[9] = molecular target: Chromo domain-containing protein 1 (Saccharomyces cerevisiae (strain ATCC 204508 / S288c) (Baker's yeast)) (UniProt P32657); assay: ScCHD-1 Enzyme Inhibition Assay; format: functional; conditions: 30 µM; also: in the data most compounds retested in dose-response had high values
Sequence of Chromo domain-containing protein 1 (Saccharomyces cerevisiae (strain ATCC 204508 / S288c) (Baker's yeast)) (P32657 whole entry, the tested form may be a part): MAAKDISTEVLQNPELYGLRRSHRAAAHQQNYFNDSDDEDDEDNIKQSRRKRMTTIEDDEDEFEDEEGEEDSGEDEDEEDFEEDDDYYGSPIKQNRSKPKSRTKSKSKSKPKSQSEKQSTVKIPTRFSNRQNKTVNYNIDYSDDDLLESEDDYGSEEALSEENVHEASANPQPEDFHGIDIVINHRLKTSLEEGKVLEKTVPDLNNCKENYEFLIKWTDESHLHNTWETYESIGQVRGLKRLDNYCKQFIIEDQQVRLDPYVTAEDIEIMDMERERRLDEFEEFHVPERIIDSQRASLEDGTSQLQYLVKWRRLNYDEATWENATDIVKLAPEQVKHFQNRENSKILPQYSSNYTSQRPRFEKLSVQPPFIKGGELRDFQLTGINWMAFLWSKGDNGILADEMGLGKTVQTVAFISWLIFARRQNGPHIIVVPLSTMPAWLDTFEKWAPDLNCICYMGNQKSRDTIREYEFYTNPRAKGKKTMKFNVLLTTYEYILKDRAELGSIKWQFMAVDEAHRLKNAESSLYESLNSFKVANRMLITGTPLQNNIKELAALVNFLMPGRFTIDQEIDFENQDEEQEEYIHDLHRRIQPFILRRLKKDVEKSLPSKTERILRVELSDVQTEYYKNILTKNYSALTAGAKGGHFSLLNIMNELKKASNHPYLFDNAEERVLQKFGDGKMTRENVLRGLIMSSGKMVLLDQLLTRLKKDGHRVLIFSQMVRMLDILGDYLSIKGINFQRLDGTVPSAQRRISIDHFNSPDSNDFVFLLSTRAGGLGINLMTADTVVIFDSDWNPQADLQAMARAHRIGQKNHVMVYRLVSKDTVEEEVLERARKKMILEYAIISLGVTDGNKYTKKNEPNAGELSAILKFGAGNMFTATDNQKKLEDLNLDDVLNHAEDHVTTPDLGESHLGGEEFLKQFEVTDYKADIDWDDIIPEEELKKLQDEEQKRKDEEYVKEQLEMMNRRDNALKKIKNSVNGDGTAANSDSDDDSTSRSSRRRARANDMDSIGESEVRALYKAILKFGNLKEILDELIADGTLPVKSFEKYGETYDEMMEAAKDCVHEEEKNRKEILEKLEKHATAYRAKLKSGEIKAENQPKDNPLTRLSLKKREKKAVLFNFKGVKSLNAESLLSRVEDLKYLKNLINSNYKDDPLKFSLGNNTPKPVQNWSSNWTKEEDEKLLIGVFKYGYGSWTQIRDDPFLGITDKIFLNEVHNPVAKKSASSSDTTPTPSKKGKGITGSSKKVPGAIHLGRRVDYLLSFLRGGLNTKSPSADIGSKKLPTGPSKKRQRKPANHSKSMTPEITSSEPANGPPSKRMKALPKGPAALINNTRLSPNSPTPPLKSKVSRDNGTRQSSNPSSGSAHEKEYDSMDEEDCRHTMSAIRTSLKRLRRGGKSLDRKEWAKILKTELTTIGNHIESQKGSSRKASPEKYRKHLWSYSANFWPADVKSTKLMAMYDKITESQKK

Sequence of Protein translocase subunit SecA (Escherichia coli (strain K12)) (P10408 whole entry): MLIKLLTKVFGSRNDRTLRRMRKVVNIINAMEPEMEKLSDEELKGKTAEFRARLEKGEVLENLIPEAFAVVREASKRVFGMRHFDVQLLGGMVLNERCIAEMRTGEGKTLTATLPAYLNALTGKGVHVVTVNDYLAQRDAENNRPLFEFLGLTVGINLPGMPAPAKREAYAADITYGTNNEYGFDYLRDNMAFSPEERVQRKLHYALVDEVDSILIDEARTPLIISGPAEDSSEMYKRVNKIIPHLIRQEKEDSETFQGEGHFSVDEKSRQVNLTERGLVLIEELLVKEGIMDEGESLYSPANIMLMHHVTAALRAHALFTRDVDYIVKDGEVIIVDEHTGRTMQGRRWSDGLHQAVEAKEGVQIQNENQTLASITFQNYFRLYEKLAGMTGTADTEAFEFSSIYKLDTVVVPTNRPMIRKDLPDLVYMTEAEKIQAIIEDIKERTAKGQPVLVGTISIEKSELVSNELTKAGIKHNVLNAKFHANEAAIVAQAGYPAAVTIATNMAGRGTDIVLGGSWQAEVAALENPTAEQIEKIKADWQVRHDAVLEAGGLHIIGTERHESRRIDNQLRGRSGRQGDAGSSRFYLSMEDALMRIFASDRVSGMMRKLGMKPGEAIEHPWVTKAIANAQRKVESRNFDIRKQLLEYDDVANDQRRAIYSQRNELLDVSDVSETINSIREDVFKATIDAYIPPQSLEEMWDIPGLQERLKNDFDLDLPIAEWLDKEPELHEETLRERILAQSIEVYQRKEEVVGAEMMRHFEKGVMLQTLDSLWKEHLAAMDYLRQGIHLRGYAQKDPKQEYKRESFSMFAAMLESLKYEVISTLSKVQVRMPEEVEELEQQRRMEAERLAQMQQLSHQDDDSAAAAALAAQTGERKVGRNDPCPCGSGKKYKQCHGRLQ
Sequence of Sialic acid-binding Ig-like lectin 9 (Homo sapiens) (Q9Y336 whole entry): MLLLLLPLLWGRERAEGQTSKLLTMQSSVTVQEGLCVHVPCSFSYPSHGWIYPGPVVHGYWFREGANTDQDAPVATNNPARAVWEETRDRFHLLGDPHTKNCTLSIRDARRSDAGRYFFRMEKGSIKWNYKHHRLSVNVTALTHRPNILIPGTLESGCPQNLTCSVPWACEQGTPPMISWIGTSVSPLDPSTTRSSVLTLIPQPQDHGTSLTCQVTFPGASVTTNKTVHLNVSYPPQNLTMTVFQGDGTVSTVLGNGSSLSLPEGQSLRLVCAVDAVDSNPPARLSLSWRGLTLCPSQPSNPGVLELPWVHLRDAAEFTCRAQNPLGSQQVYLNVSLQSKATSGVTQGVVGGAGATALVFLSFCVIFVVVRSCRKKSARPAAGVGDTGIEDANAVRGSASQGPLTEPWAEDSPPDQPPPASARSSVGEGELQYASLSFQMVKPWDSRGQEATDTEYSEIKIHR

| SMILES | Percent Effect [1] | Percent Effect [2] | Percent Effect [3] | Percent Effect [4] | Percent Effect (Trypanosoma cruzi) | Percent Effect [5] | Percent Effect [6] | Percent Effect (Homo sapiens) | Percent Effect [7] | Percent Effect [8] | Percent Effect [9] |
| --- | --- | --- | --- | --- | --- | --- | --- | --- | --- | --- | --- |
| Cc1cnn(C2CCCN(C(=O)c3cnc4ccccc4n3)C2)c1 (configuration not stated) | -3.93% | 5.41% | -4.84% | 2.3% | 1.04% | -1.6% | 1.62% | 13% | 4.43% | 13.6% | -3.95% |
| O=C1CC[C@H]2CN(Cc3ccc(Cl)s3)CC[C@H]2N1CCc1c[nH]cn1 | -2.35% | 5.48% | 2.32% | 10.8% | 4.37% | -1.6% | 11.9% | 34.2% | 3.12% | 8.64% | -0.239% |
| Cc1cccc(CN2C[C@@H]3CN(C(=O)NC(C)C)C[C@@H]3C2=O)c1 | 0.524% | 5.2% | 3% | 7.17% | -1.87% | -35.9% | 11.2% | -7.06% | 6.45% | 13.6% | 1% |
| Cc1ccc(F)c(-n2nnc(C(=O)O)c2-c2ccncc2)c1 | -0.715% | 13.2% | 2.72% | -1.83% | -3.8% | -2.37% | 22.7% | -8.42% | 3.19% | 10.4% | -1.85% |
| COc1cccc(C2CC(=O)Nc3nc(N)sc32)c1OC (configuration not stated) | 70.6% | 26.3% | -56.4% | -2.19% | 7.3% | 21.3% | 10.3% | -3.92% | -4.25% | -36.4% | -8.65% |
| CC(C)c1cc(NCC(C)N2CCCC2)n2nccc2n1 (configuration not stated) | 1.2% | 8.11% | 1.17% | 6.08% | -2.51% | -1.43% | 20.5% | 6.7% | 12.2% | 17.1% | -5.28% |
| Cc1ccc(C(=O)NC2CCN(C(=O)Nc3ccccn3)CC2)o1 | -3.11% | 10.4% | -3.63% | -17.5% | -7.15% | -2.32% | 6.71% | 9.29% | 2.86% | 14.1% | -18.9% |
| CN1CCCC[C@@H]2[C@H]1[C@@H](c1ccccc1)CCN2C(=O)c1cnccn1 | -4.56% | 1.35% | 4.14% | 1.98% | 0.988% | -3.48% | 21.2% | -2.99% | 5.38% | 11.7% | -17.5% |
| Cc1nc(C)n(CC2CN(Cc3cccc4c3OCCO4)CCO2)n1 (configuration not stated) | -6.14% | 18.4% | -1.72% | 0.869% | 3.46% | 1.08% | 1.78% | 2.86% | 11.3% | 28.4% | -8.32% |
| Cc1nc(CN2CCCN(CCOc3cccc(C#N)c3)CC2)no1 | -0.969% | 13.2% | -4.74% | -2.13% | -7.38% | 3.24% | 16.3% | 7.6% | 6.4% | 11.1% | -9.28% |
| CCOC1CCN(C(=O)c2cnn(-c3ccccc3Cl)c2)CC1 | -4.12% | 8.11% | -9.38% | 9.51% | 0.283% | 0.802% | 2.34% | 4.91% | 6.4% | 16.1% | -0.798% |
| CCc1ncc2c(n1)CN(Cc1nc(-c3ccsc3)no1)CC2 | -3.47% | -18.4% | -15.2% | -3.23% | -1.77% | -0.719% | 7.02% | -16.8% | 9.36% | -1.24% | 8.2% |
| Cc1cccn2c(=O)cc(CN3CCCCC3Cn3cncn3)nc12 (configuration not stated) | -9.82% | -2.7% | -1.37% | -1.48% | -4.2% | -1.74% | 9.53% | -10.4% | -1.07% | -6.17% | -6.48% |
| Cc1nn(C)c(C)c1C1CCCN1C(=O)c1ccc(Cl)o1 (configuration not stated) | -4.75% | 2.7% | 0.29% | -6.5% | 4.88% | -3.33% | 1.27% | 5.89% | 4.95% | -6.1% | 1.72% |
| Cc1cc(C2CCCN(C(=O)c3cnccn3)C2)ccn1 (configuration not stated) | 2.59% | 6.76% | 5.06% | 0.392% | -5.93% | 0.232% | 8.27% | 12.6% | 2.15% | 3.9% | 6.76% |
| Cc1cc2nc(SCC(=O)N3CCCC3)n(C(C)C)c(=O)c2[nH]1 | -2.21% | 21.1% | -3.68% | -13.3% | 2.63% | -1.18% | 19.5% | 17.9% | 1.06% | 10.4% | -6.22% |
| Cn1cc(CN2C[C@@H]3CN(Cc4ccoc4)CCO[C@@H]3C2)cn1 | -1.93% | 7.79% | 7.44% | 0.861% | -2.07% | 7.1% | 1.57% | 10.9% | 0% | 16.7% | -4.4% |
| COc1ccc(CNCCc2cc(F)cc3c2OCOC3)cc1O | -5.67% | 4.17% | -9.01% | 0.774% | -2.62% | -0.883% | 4.74% | 2.67% | 3.16% | 5.13% | -2.11% |
| O=C(CCc1cccnc1)N1CCCC(n2cncn2)C1 (configuration not stated) | -2.09% | 0% | 4.67% | 4.06% | 2.74% | 0.76% | -1.23% | -1.71% | 2.46% | -1.27% | -1.28% |
| Cc1ccc(S(=O)(=O)N2C[C@H]3C[C@H](NC(=O)c4ccnn4C)[C@H]3C2)cc1 | -1.89% | -6.76% | 9.6% | 1.27% | -0.988% | -3.02% | -3.28% | 84.1% | 2.15% | 3.9% | 14% |
| CC(=O)N1CCn2c(C(=O)N(C)C)cnc2C1 | -2.73% | 5.33% | 9.01% | -0.782% | -1.77% | -3.03% | 1.32% | 5.39% | 3.19% | 6.41% | -2.05% |
| Cc1cc(CN(C)C(=O)NC2CCN(Cc3ccccc3)C2)no1 (configuration not stated) | -1.84% | 18.4% | -5.49% | -5.79% | 4.51% | -2.3% | 15.4% | -0.406% | 8.33% | 21.9% | -12% |
